Results: PubChem BioAssay AID1159580 (chemical genetic matrix, 2015)
Values joined by “and” are separate entries in the source; they are usually repeats but may differ in a detail not shown here. Equal entries are not always repeated. In all, about 5,500 compounds went through this assay and about 2,000 (36%) were called active. Another 18% or so got no clear call; they are omitted. Rule as the data show it: active = normalized growth mostly below about 0.91 (no sharp cut-off); inconclusive = no clear call, values can overlap the other calls; inactive = mostly above about 0.92. The list shows a part of the results.

Experiment: chemical genetic growth profiling, strain panel (AID 1159580);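 also: tested at 20 µM; growth read once vehicle control cultures reached saturation at 30 °C; 1 = growth at the plate median or of vehicle wells; lower values mean less growth of the strain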
Conditions: S. cerevisiae deletion strains, growth OD

Measured: normalized growth

O=C1CN(/N=C\c2ccc([N+](=O)[O-])o2)C(=O)N1
inactive: locus YAL013W, strain DEP1, hits give low values 0.993 | locus YAL021C, strain ccr4, hits give low values 0.98 | locus YAL026C, strain drs2, hits give low values 0.956 | locus YAL030W, strain snc1, hits give low values 0.986 | locus YBL061C, strain skt5, hits give low values 0.987 | locus YBR009C, strain hhf1, hits give low values 0.977 | locus YBR021W, strain FUR4, hits give low values 0.997 | locus YBR023C, strain chs3, hits give low values 0.982 | locus YBR171W, strain sec66, hits give low values 0.982 | locus YBR229C, strain ROT2, hits give low values 1.01 | locus YBR231C, strain swc5, hits give low values 0.977 | locus YBR279W, strain paf1, hits give low values 0.97 | locus YCL011C, strain gbp2, hits give low values 0.964 | locus YCL016C, strain dcc1, hits give low values 0.99 | locus YCL029C, strain bik1, hits give low values 1.01 | locus YCL061C, strain MRC1, hits give low values 0.986 | locus YCL069W, strain vba3, hits give low values 0.956 | locus YCR088W, strain abp1, hits give low values 0.966 | locus YDL005C, strain med2, hits give low values 0.967 | locus YDL035C, strain GPR1, hits give low values 0.978 | locus YDL040C, strain nat1, hits give low values 0.97 | locus YDL074C, strain BRE1, hits give low values 0.914 | locus YDL101C, strain DUN1, hits give low values 0.995 | locus YDL134C, strain PPH21, hits give low values 1 | locus YDL185W, strain tfp1, hits give low values 0.99 | locus YDL192W, strain arf1, hits give low values 0.991 | locus YDR001C, strain nth1, hits give low values 0.975 | locus YDR069C, strain doa4, hits give low values 0.94 | locus YDR101C, strain arx1, hits give low values 0.976 | locus YDR137W, strain rgp1, hits give low values 1.02 | locus YDR150W, strain NUM1, hits give low values 1 | locus YDR159W, strain sac3, hits give low values 0.954 | locus YDR162C, strain NBP2, hits give low values 0.99 | locus YDR195W, strain ref2 0.979 | locus YDR297W, strain sur2, hits give low values 0.983 | locus YDR318W, strain mcm21, hits give low values 0.973 | locus YDR334W, strain swr1, hits give low values 0.976 | locus YDR335W, strain msn5, hits give low values 0.986 | locus YDR388W, hits give low values 0.995 | locus YDR502C, strain sam2, hits give low values 0.974 | locus YEL003W, strain gim4, hits give low values 0.942 | locus YEL037C, strain rad23, hits give low values 0.963 | locus YEL061C, strain CIN8 (second series), hits give low values 0.969 | locus YEL061C, strain CIN8, hits give low values 0.996 | locus YER015W, strain faa2, hits give low values 0.961 | locus YER016W, strain bim1, hits give low values 0.96 | locus YER110C, hits give low values 0.99 | locus YER111C, strain swi4, hits give low values 0.981 | locus YER155C, strain BEM2, hits give low values 0.998 | locus YER167W, strain BCK2, hits give low values 0.985 | locus YFR010W, strain ubp6, hits give low values 0.942 | locus YGL078C, strain dbp3, hits give low values 0.977 | locus YGL086W, strain mad1, hits give low values 0.977 | locus YGL167C, strain pmr1, hits give low values 0.983 | locus YGL173C, strain kem1, hits give low values 0.987 | locus YGL227W, strain vid30, hits give low values 0.979 | locus YGL240W, strain doc1, hits give low values 0.922 | locus YGL248W, strain PDE1, hits give low values 1 | locus YGL253W, strain hxk2, hits give low values 0.976 | locus YGR078C, strain PAC10, hits give low values 0.975 | locus YGR135W, strain pre9, hits give low values 0.963 | locus YGR229C, strain SMI1, hits give low values 0.958 | locus YGR252W, strain gcn5, hits give low values 0.804 | locus YHR013C, strain ard1, hits give low values 0.942 | locus YHR027C, strain rpn1, hits give low values 0.985 | locus YHR030C, strain SLT2, hits give low values 0.991 and 0.902 | locus YHR079C, strain IRE1 (second series), hits give low values 0.989 | locus YHR079C, strain IRE1, hits give low values 0.91 | locus YHR094C, strain hxt1, hits give low values 0.999 | locus YHR129C, strain ARP1, hits give low values 1 | locus YHR142W, strain chs7, hits give low values 0.946 | locus YHR200W, strain rpn10, hits give low values 0.985 | locus YIL066C, strain RNR3, hits give low values 1.01 | locus YIL073C, strain SPO22, hits give low values 0.969 | locus YIL125W, strain kgd1, hits give low values 0.987 | locus YIR030C, strain dcg1, hits give low values 0.994 | locus YJL092W, strain hpr5, hits give low values 0.971 | locus YJL095W, strain BCK1 (second series), hits give low values 0.982 | locus YJL095W, strain BCK1, hits give low values 0.969 and 0.892 | locus YJL115W, strain asf1, hits give low values 0.951 | locus YJL129C, strain trk1, hits give low values 0.968 | locus YJL134W, strain LCB3, hits give low values 1 | locus YJL154C, strain vps35, hits give low values 0.971 | locus YJL164C, strain tpk1, hits give low values 0.957 | locus YJL166W, strain qcr8, hits give low values 0.964 | locus YJL168C, strain set2, hits give low values 0.989 | locus YJL187C, strain SWE1 (second series), hits give low values 1.01 | locus YJL187C, strain SWE1, hits give low values 0.973 | locus YJR043C, strain POL32, hits give low values 0.979 | locus YJR066W, strain TOR1, hits give low values 0.87
active: locus YDR392W, strain spt3, hits give low values 0.68 | locus YER155C, strain BEM2 (second series), hits give low values 0.854
